Experimental data taken from PubChem BioAssay (NCI).
Compounds without any hit were thinned out: in the full panel of roughly 79,000, 15% have a hit. Unmarked numbers belong to inactive results. Active and inactive are the calls of the source. Rule as the data show it: active = growth inhibition above about 70%; inactive = the rest.

What was measured:
[1] = NCI Yeast Anticancer Drug Screen. Data for the rad50 strain (AID 155);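 also: 0% = growth of vehicle-only cultures of the same strain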; settings: S. cerevisiae rad50 strain growth inhibition; at 50.0 µM; hits give high values
Procedure, shortened: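 Compounds were tested on a yeast strain with an engineered DNA damage repair alteration; the reported value is growth inhibition normalised to vehicle treatment.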

[2] = NCI Yeast Anticancer Drug Screen. Data for the mec2-1 strain (AID 157); settings: S. cerevisiae mec2-1 strain, at 50.0 µM, hits give high values
Procedure, shortened: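 Mutant yeast (mec2-1) grown with compound; growth inhibition relative to vehicle control reported.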

[3] = NCI Yeast Anticancer Drug Screen. Data for the sgs1 mgt1 strain (AID 161);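 also: 0% = growth of cultures given vehicle only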; settings: S. cerevisiae sgs1 mgt1 strain, at 50.0 µM, hits give high values
Procedure, shortened: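 Percent growth inhibition was derived by comparing compound-exposed mutant yeast with vehicle-exposed cultures. The strain carries alterations in DNA damage repair.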

[4] = NCI Yeast Anticancer Drug Screen. Data for the cln2 rad14 strain (AID 165);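 also: 0% = growth equal to vehicle treated cultures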; settings: S. cerevisiae cln2 rad14 strain, at 50.0 µM, hits give high values
Procedure, shortened: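 Readout is yeast growth inhibition versus vehicle-treated controls, using a strain with cln2 and rad14 alterations exposed to compound.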

[5] = NCI Yeast Anticancer Drug Screen. Data for the bub3 strain (AID 167); settings: S. cerevisiae bub3 mutant strain, at 50.0 µM, hits give high values
Procedure, shortened: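 Growth of a checkpoint-deficient yeast mutant is measured after compound exposure. Values represent inhibition relative to vehicle.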

[6] = NCI Yeast Anticancer Drug Screen. Data for the mlh1 rad18 strain (AID 175); settings: S. cerevisiae mlh1 rad18 strain growth inhibition; at 50.0 µM; hits give high values
Procedure, shortened: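 Genetically defined yeast (DNA repair-deficient) exposed to compounds; growth inhibition determined relative to vehicle.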

| SMILES | growth inhibition [1] | growth inhibition [2] | growth inhibition [3] | growth inhibition [4] | growth inhibition [5] | growth inhibition [6] |
| --- | --- | --- | --- | --- | --- | --- |
| O=C1c2ccccc2C(=O)N1CCOCCOCCN1C(=O)c2ccccc2C1=O | -8.15% | -6% | -17% | -20.7% | -2.7% | 20.4% |
| COc1ncnc2ccccc12 | -30.9% | -16.8% | -20.8% | -32.8% | -25.2% | -25.1% |
| COc1ccc(NC(=O)Oc2ccccc2-c2ccccc2)cc1 | 1.1% | 14.3% | -1.7% | -18.1% | -6.7% | -12.3% |
| CCOc1ccnc2c(OC)c(C)c3nc4ccccc4nc3c12 | 7.6% | -13.2% | -4.65% | 13.6% | -7.3% | 91% (active) |
| C/C(CCN(C)C)=N\OC(=O)c1ccccc1 | -12.2% | -25.9% | -33.2% | -6.65% | -6.95% | -26.9% |
| CO/C(=N\N=C\c1ccc(OC)c(OC)c1)c1ccncc1 | -21.6% | -37.9% | -12.9% | -7.75% | -28.6% | -40% |
| Nc1cccc2cccc(N)c12 | 51.9% | 2.1% | 41.5% | 15.3% | 9.65% | 45% |
| CC1CCCCC(=O)N1 (configuration not stated) | 11.6% | 13.4% | 27.7% | 5.1% | 18.6% | -1.35% |
| Cc1nc2ccccc2c(=O)n1-c1ccc(-c2nnc(Sc3nnc(-c4ccc(-n5c(C)nc6ccccc6c5=O)cc4)n3-c3ccccc3)n2-c2ccccc2)cc1 | 16.6% | -3.35% | 8.2% | -17.6% | 11.3% | 30.1% |
| CC(=O)OC12C(C)=C(C)C(=O)N1c1ccccc1N2C(C)=O (configuration not stated) | -20.8% | 2.55% | 6.7% | 15.9% | 6.15% | 11.1% |
| CCCCc1nc2c([nH]1)c(=O)n(C)c(=O)n2C | 8.1% | -10.9% | 5.2% | 4.85% | -36.5% | 4.25% |
| C=C1CCCCCCCCCCC12SCCCS2 | -42.1% | 7.6% | -25.7% | -11.9% | 20% | -26.6% |
| NC1=NS(=O)(=O)Nc2nc(-c3ccc([N+](=O)[O-])o3)[nH]c21 | 50.5% | -8.6% | 26.1% | 23.2% | -2.7% | 50.5% |
| CCOC(=O)c1ccc(NC(=O)Nc2cc(Cl)c(OC)cc2OC)cc1 | 75% (active) | 90.7% (active) | 94% (active) | 91.8% (active) | 76.1% (active) | 85.8% (active) |
| COC12C=CC(CC1)C1C(=O)C=CC(=O)C12 (configuration not stated) | -36.5% | -31.4% | -4.7% | -39.3% | -24.2% | -21.4% |
| CCOC(=O)c1ccc(NC=O)cc1 | 4.1% | 7.35% | -8.75% | -12.5% | 1.95% | -24.1% |
| CCC1CN2CCc3cc(OC)c(OC)cc3C2CC12CO2 (configuration not stated) | -5.6% | -21.3% | 3.15% | -2.5% | 48.8% | -36.1% |
| O=C(O)Cc1ccc(-c2ccccc2)cc1 | 29.1% | 23.6% | 21.2% | 6.45% | 20.5% | 25.4% |
| CC(=Nc1ccccc1)Nc1ccccc1 | -5.45% | 3.3% | 18.1% | -20.6% | 4.7% | 48.1% |
| CC(=O)/C(C(=N)C(=O)c1ccccc1)=C(\C)O | -12.1% | 22.5% | 3.5% | -16.6% | 4.3% | 0.25% |
| O=C(NC12CC3CC(CC(C3)C1)C2)C(=O)c1c[nH]c2ccccc12 | 8.5% | 14.2% | 8.1% | 24.6% | 23.6% | 11.4% |

| SMILES | growth inhibition [1] | growth inhibition [2] | growth inhibition [3] | growth inhibition [4] | growth inhibition [5] | growth inhibition [6] |
| --- | --- | --- | --- | --- | --- | --- |
| Nc1cn(Cc2ccccc2)c(=O)n(Cc2ccccc2)c1=O | -1.85% | -7.85% | -9.5% | -57.5% | 8.95% | -23.6% |
| CCCCN(CCCC)CC(O)c1cc(-c2cccc(I)c2)nc2c(Cl)cc(Cl)cc12 (configuration not stated) | 38.6% | 4.4% | -4.75% | -11.1% | -6.15% | 29.3% |
| CN(C)Cc1ccccc1O | 4.15% | 17.6% | -3.6% | -17.6% | 5.65% | -51.5% |
| COc1ccc2nc(CC(C)C)c3c(c2c1)-c1ccccc1C3=O | 1.35% | -8.8% | -10.2% | -12.2% | -0.35% | -12.2% |
| CCC(CO)NC(=O)c1cccnc1 (configuration not stated) | -13.5% | -8.3% | -2.85% | -19% | -7.6% | 2.25% |
| O=C(Nc1c(Cl)cccc1Cl)Oc1cccnc1 | 0% | -19.8% | -9.1% | 2.55% | -23.1% | -1.05% |
| COc1cc2c(c(OC)c1OC)-c1ccc(SC)c(=O)cc1[C@@H](NC(=O)CO)CC2 | 30% | 14.3% | 19.6% | 19.6% | 21.1% | 22.2% |
| CN(C)CCN(C)CCN(C)CCN(C)C | -10.4% | -25.8% | 11.8% | -6.75% | 5.9% | -6.7% |
| COc1cc(OC)c2c(=O)cc(-c3ccc(OC)c(OC)c3OC)oc2c1 | -31.8% | -23.6% | -30.1% | -2.3% | -18.4% | -40.5% |
| O=C1c2ccccc2CC1(c1ccccc1)c1ccccc1 | 15.1% | -5% | -6.6% | 10.5% | -9.85% | -7.5% |
| COc1cc(C2SCCCCCCCCCCSC(c3ccc(O)c(OC)c3)SCCCCCCCCCCS2)ccc1O (configuration not stated) | -24.6% | -24.8% | -29.2% | -18.9% | -30.2% | -6.9% |
| C/C(=N/NC(N)=O)C1CCC(C)CC1 (configuration not stated) | 39% | 31.8% | 21.9% | 12.3% | 8.2% | 31% |
| O=C(/C=C/c1ccccc1)NC1C=Nc2ccccc2NC1=O (configuration not stated) | 13.8% | 18.2% | 7.2% | -11.9% | 7.05% | 16.1% |
| O=C1c2cc([N+](=O)[O-])ccc2-c2c(F)cccc21 | 5.5% | 8.25% | -1% | -32% | 10.2% | 4.1% |
| CC1CN(C(=S)Nc2ccccc2)CCN1C(=S)Nc1ccccc1 (configuration not stated) | -9% | 8.7% | 6.3% | -42.9% | 0.5% | -7.6% |
| Cc1cc(N/N=C/c2ccc(Cl)cc2)c2cc3c(cc2n1)OCO3 | 24.2% | -4.5% | -7% | 1.6% | 27.5% | 14.7% |
| CN(C)CCCNc1cc[n+](C)c2cccc([N+](=O)[O-])c12 | 27.1% | 15.4% | 31.4% | 20.4% | 13.8% | 27.3% |
| C=CCNC(=S)Nc1cccc(OC(=O)Nc2ccc(Cl)c(Cl)c2)c1 | -16.4% | -11.2% | -18.4% | -23.1% | 1% | -12.4% |
| [O-]c1c[n+](-c2cc(Cl)ccc2Cl)no1 | 11.2% | 2.9% | -3.4% | 4.8% | -1.4% | 2.55% |
| S=C(SC1C=CCC1)N1CCOCC1 (configuration not stated) | 15.7% | -2.8% | 13.5% | -41.8% | 10.1% | -13.6% |
| C=C1C(=O)O[C@H]2C[C@@H]1C(=O)CC(C)CCCC(C)=CCC[C@@]2(C)O (some centres not stated) | 24.4% | 7.65% | 15.2% | 11.2% | -0.1% | -49.4% |
